HSF-1 act – increases HSF-1 driven luciferase reporter signal | NIH3T3-HGL HSF-1 luciferase reporter, MG132, 8 h; 100% = twice DMSO control signal | activation, % at 9 µM | 300,000 tested, 1.7% active;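 active means mean replicate activation of at least 50% with a set share of replicates each reaching 50%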;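 further: 0% = median of the neutral control wells and 100% = twice that signal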
HSF1 inh – HSF1 inhibition; 300,000 tested, 0.77% active; NIH3T3-HGL HSE-luciferase, MG132-induced, luminescence 8 h; active compounds read low; activity change, negative = inhibition, % at 7.5 µM (by protocol);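 active means more than half of replicate wells show activity change below -50%, luminescence cut by over half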;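 further: luciferase reports HSF-1 transcriptional activity via heat shock element; 0% = median of DMSO wells and -100% = zero luminescence signal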
HIF activator – HIF pathway transcriptional activation; U2OS HRE-luciferase reporter, luminescence; normalized: DMSO 0%, desferrioxamine 100%; activation, % at 7.5 µM (by protocol); 300,000 tested, 0.32% active;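 active means mean activation of at least 10% of the iron chelator positive control signal, with at least half of replicates also reaching 10%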
ARNT-TACC3 inh – ARNT/TACC3 interaction disruption. Q9Y6A5. AlphaScreen His-ARNT PAS-B/GST-TACC3 binding, luminescence; TACC3 fragment carries E629A point mutation. inhibition, % at 9.99 µM. 390,000 tested, 0.66% active. AID 623870;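 active means mean inhibition of replicates at least 50% and at least half of replicates each reaching 50%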;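 further: 0% = complete ARNT plus TACC3 wells and 100% = ARNT alone without TACC3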
HSP90 inh – inhibitors of HSP90 luciferase refolding in rabbit reticulocyte lysate. luciferase refolding luminescence, 3 h. inhibition, % at 5.6 µM. 290,000 tested, 0.91% active. AID 1789;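 active means inhibition above the screen-wide mean plus 3 SD, computed separately per campaign, cut at about 16% in these data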;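 further: 0% = DMSO wells and 100% = 60 µM geldanamycin wells; inhibitors lower the luminescence because luciferase stays unfolded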
* = called active by the depositor; / = no result shown. A selection: hits, their analogues and other compounds. The true share with any hit is near 3.1%.

SMILES	HSF-1 act	HSF1 inh	HIF activator	ARNT-TACC3 inh	HSP90 inh
Oc1ccccc1/C=N/NC(=S)NC1CC2CCC1C2 (configuration not stated)	34	9	2	43	1
CO[C@@H]1CC[C@H]2CCN(C)C(=O)C[C@H](c3ccccc3)CN(C)C(=O)c3cccc(C#N)c3OC[C@H]1O2	/	/	/	-6	/
CCOC(=O)CSc1cc(C)c(C#N)c2nc3ccccc3n12	58*	21	0	-7	1
C[C@@H]1CCCCO[C@@H](CN(C)Cc2ccc3c(c2)OCO3)[C@H](C)CN([C@H](C)CO)C(=O)c2cc(NC(=O)CCC(F)(F)F)ccc2O1	/	/	/	-17	/
C[C@H](CO)N1C[C@H](C)[C@H](CN(C)S(C)(=O)=O)Oc2c(NC(=O)c3cnccn3)cccc2C1=O	/	/	/	-2	/
O=Cc1c(-c2ccc(Cl)cc2)oc2ccc(O)cc12	-57	-55*	4	/	/
COc1ccc(CNC(=O)/C=C/c2ccc(S(=O)(=O)N3CCOCC3)cc2)cc1	8	2	0	-4	2
COc1ccccc1OCc1cc(-c2ccccc2)no1	53*	28	4	-8	-1
O=C(Nc1nnc(C2=COCCO2)o1)c1ccc(Br)cc1	-2	-9	0	41	0
COc1cccc(C(c2sc3nc(C)nn3c2O)N2CCN(C(=O)c3ccco3)CC2)c1 (configuration not stated)	-88	-85*	0	-1	1
CC(C)c1cn(CC[C@@H]2CC[C@H](NC(=O)C3CCCC3)[C@@H](CO)O2)nn1	/	/	/	-3	/
COc1ccccc1-c1ccc2c(c1)[C@@H]1[C@@H](CCN1C(=O)c1ccc3c(c1)OCO3)[C@H](CO)N2	/	/	/	10	/
S=C(Nc1ccccc1)Nc1nc2ccccc2n1CCOc1ccc(Br)cc1	4	0	-11	8	-1
O=C(NC(=S)NNC(=O)c1ccccc1O)c1cccc([N+](=O)[O-])c1	28	-1	0	77*	3
O=C(O)c1cccc(N2CCCC2=O)c1	-7	-4	47*	-6	3
O=C(Nc1ccc(Br)cn1)c1ccc(Br)s1	70*	37	5	-3	5
O=C(Nc1nnc(C2=COCCO2)o1)c1ccc(Cl)cc1	4	-4	1	52*	0
C[C@@H]1CN([C@H](C)CO)C(=O)c2cc(NC(=O)NC3CCCCC3)ccc2O[C@H]1CN(C)Cc1ccc(C(=O)O)cc1	/	/	/	-3	/
COc1ccccc1/C=C\C(=O)NCC(=O)N/N=C/c1ccc(O)cc1O	1	6	1	54*	-1
O=C(NC(O)C(=O)c1ccccc1)c1ccccn1 (configuration not stated)	-10	11	0	7	7
CN1C(=O)c2cc(NC(=O)Nc3ccc(Cl)cc3)ccc2OC[C@H]2O[C@H](CC(=O)O)CC[C@@H]21	/	/	/	5	/
Cc1noc(C)c1NC(=O)N(C)C[C@H]1OCCCC[C@H](C)Oc2ccc(NS(C)(=O)=O)cc2C(=O)N([C@@H](C)CO)C[C@H]1C	/	/	/	1	/
CC1=CC2C(C(O)CC3(C)C2CC(C)C32OCOC23COCO3)C2(C)C/C(=C\O)C(=O)C=C12 (configuration not stated)	94*	94*	/	4	/
O=C1C(Cl)=C(N2CCN(c3ccccc3[N+](=O)[O-])CC2)C(=O)c2ccccc21	124*	87	/	-8	-1
COc1ccc(C(=O)Nc2nnc(SCC(=O)Nc3ccc(NC(C)=O)cc3)s2)c(OC)c1	-2	9	2	-4	12
SMILES	HSF-1 act	HSF1 inh	HIF activator	ARNT-TACC3 inh	HSP90 inh
CCOC(=O)c1c(C)[nH]c(C(=O)COC(=O)CSC)c1C	26	16	0	12	-1
C[C@@H]1CN([C@H](C)CO)C(=O)Cc2cc(NC(=O)C3CC3)ccc2O[C@H]1CN(C)C(=O)Nc1cccc2ccccc12	/	/	/	-3	/
Cc1nnc(Sc2cc(NCCO)c([N+](=O)[O-])c3nonc23)s1	153*	117	4	3	4
CC(C)CCN(C(=O)CNC(=O)c1cccs1)C(C(=O)NC1CCCCC1)c1cccnc1 (configuration not stated)	-76	-70*	0	1	1
O=C(Nc1nc2ccccc2[nH]1)c1cccc(Cl)c1	42	29	4	-1	-2
C[C@@H]1CCCCO[C@H](CN(C)CC2CCCCC2)[C@H](C)CN([C@@H](C)CO)C(=O)c2cc(NC(=O)C3CCCCC3)ccc2O1	/	/	/	-4	/
O=c1c2ccccc2[nH]c(=S)n1CCN1CCCCC1	26	0	0	-3	0
Cc1ccc(S(=O)(=O)N(C)C[C@@H]2Oc3ccc(NC(=O)Nc4c(C)noc4C)cc3CC(=O)N([C@@H](C)CO)C[C@H]2C)cc1	/	/	/	8	/
C[C@H](CO)N1C[C@H](C)[C@H](CN(C)S(C)(=O)=O)Oc2ccc(N(C)C)cc2CC1=O	/	/	/	13	/
Cc1cc(C)n(-c2ccc(NC(=O)C3CCCCN3C(=O)c3ccoc3C)cc2)n1 (configuration not stated)	-77	-70*	0	0	1
Cc1ccc(S(=O)(=O)N[C@@H]2C=C[C@H](CC(=O)NC3CCCCC3)O[C@@H]2CO)cc1	/	/	/	-11	/
CCC(=O)N1CCN(c2ccc(NC(=O)c3ccc([N+](=O)[O-])o3)cc2)CC1	-80	-76*	-8	0	5
COc1ccc(CCNC(=O)CSc2nn3c(=O)c(C)nnc3s2)cc1OC	1	-2	1	17	-2
O=C(Nc1cc2nn(-c3ccccc3)nc2cc1Cl)c1ccco1	-5	18	3	0	-2
N#C/C(=C\c1ccc[nH]1)C(=O)Nc1ccccc1[N+](=O)[O-]	61*	24	2	1	0
Cc1ccc(S(=O)(=O)CCN2CCN(c3ccccc3)CC2)cc1	120*	96	0	/	-1
Nc1nc(N)c(C=Nc2ccc(Br)cc2)c(Nc2ccc(Br)cc2)n1	67*	38	-1	5	3
COC(=O)C[C@](O)(CCCC(C)(C)O)C(=O)O[C@@H]1C(OC)=C[C@]23CCCN2CCc2cc4c(cc2[C@H]13)OCO4	-76	-73*	-3	/	/
O=S(=O)(c1ccc(Cl)cc1)N1CCC(c2nc3ccccc3[nH]2)CC1	73*	33	0	-3	0
O=C(C[C@@H]1CC[C@@H](NC(=O)Nc2ccc3c(c2)OCO3)[C@H](CO)O1)NCc1ccc(F)cc1	/	/	/	-9	/
CC=Cc1ccc2n(c1=O)C[C@H]1[C@H](CO)[C@@H](C(=O)NCC3CC3)N(C(=O)CC3CC3)[C@@H]21 (mixture of isomers)	/	/	/	-7	/
C[C@@H]1CCCCO[C@@H](CN(C)S(=O)(=O)c2ccccc2)[C@H](C)CN([C@H](C)CO)C(=O)c2cc(NS(=O)(=O)c3cccs3)ccc2O1	/	/	/	4	/
CCCNC(=O)Nc1ccc2c(c1)C(=O)N(C)C[C@H](OC)[C@@H](C)CN(C(=O)c1ccccc1F)[C@H](C)CO2	/	/	/	8	/

Compound activity from PubChem.
